Measurements from PubChem BioAssay.
Calls of active or inactive are those of the source. Unless noted, no rule for the calls is given here.

Assays:
[1] = resazurin metabolic signal in HepG2 cells – cell-based, resazurin fluorescence, 24 h, PK04 Diversity Set, profiling panel (AID 1172); details: HepG2 viability, higher = more signal
[2] = budding yeast growth changes without added modifier – OD600, strain BY4716, 24 h, basal condition, primary screen (AID 1173); details: S. cerevisiae BY4716 growth, OD600, 24 h; higher = more signal, called active from +8 up or from −8 down
[3] = viability profiling in MM1S myeloma cells – cell-based, resazurin fluorescence, basal, 24 h, PK04 Diversity Set, profiling panel (AID 1174); details: higher = more signal, called active from +8 up or from −8 down;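 also: MM1S multiple myeloma cell line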
[4] = target: Dihydroorotate dehydrogenase (quinone), mitochondrial (Plasmodium falciparum (isolate 3D7)) (UniProt Q08210); experiment: inhibition of P. falciparum DHODH – biochemical, C-terminal His tag, absorbance 600 nm, primary screen (AID 1175); details: PfDHODH enzyme, DCIP absorbance 600 nm; higher = more signal, called active from +8 up or from −8 down;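 also: recombinant parasite enzyme with a five histidine tag at its C terminus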
[5] = inhibition of PAO1 biofilm formation – strain PAO1, LB-PBS medium, absorbance 600 nm, primary screen (AID 1176); details: P. aeruginosa PAO1 growth/biofilm, A600, 12 h; higher = more signal
[6] = growth modulation of vineyard yeast isolate – strain RM11-1a, OD600, basal, 24 h, primary screen (AID 1177);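 also: cultures grown under basal conditions with no added stressor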; details: S. cerevisiae RM11-1a growth, OD600, 24 h; higher = more signal, called active from +8 up or from −8 down
[7] = growth of efflux-deficient E. coli DRC39 – strain DRC39, OD650, 24 h, E. coli filamentation inducers, primary screen (AID 1178);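 also: growth measured as culture turbidity by optical density at 650 nm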; details: E. coli DRC39 acrAB, higher = more signal, called active from +8 up or from −8 down
[8] = growth of efflux-deficient E. coli DRC39 – strain DRC39, OD650, 48 h, E. coli filamentation inducers, primary screen (AID 1179);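 also: screen aims at cell division blockers that make cells filament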; details: E. coli DRC39 delta-acrAB growth, higher = more signal, called active from +8 up or from −8 down
[9] = viability profiling in RPMI8226 myeloma cells – cell-based, resazurin fluorescence, basal, 24 h, PK04 Diversity Set, profiling panel (AID 1180); details: higher = more signal;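 also: RPMI8826 multiple myeloma cell line at 5000 cells per well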
[10] = target: E3 ubiquitin-protein ligase XIAP (Homo sapiens) (UniProt P98170); experiment: small molecules binding XIAP protein – biophysical, small-molecule microarray, fluorescence 635 nm, primary screen (AID 1181); details: higher = more signal;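 also: score merges 667 nm emission and signal to noise over triplicate slides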
[11] = tested on: XIP peptide (Xip251-270) binding; experiment: XIP fragment 251-270 binding compounds – biochemical, small-molecule microarray, fluorescence 635/667 nm, 0.1 µg/mL protein, primary screen (AID 1182); details: fluorescent protein binding, 635 nm, higher = more signal, called active from +8 up or from −8 down
XIP peptide (Xip251-270) = experiment: compounds binding XIP fragment 251-270 – biochemical, small-molecule microarray, fluorescence 635/667 nm, 0.5 µg/mL protein, primary screen (AID 1183); details: fluorescence 635 nm, higher = more signal
[12] = blood-stage malaria parasite viability loss – strain 3D7, DAPI fluorescence, 100 nL, primary screen (AID 1184);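 also: parasites grown inside human red blood cells in medium with human serum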; details: P. falciparum 3D7 growth, 3 d, higher = more signal
[13] = target: Homeobox protein Hox-A13 (Mus musculus) (UniProt Q62424); experiment: disruptors of Hoxa13 oligonucleotide interaction – biochemical, fluorescence polarization, labeled oligonucleotide, primary screen (AID 1185); details: Hoxa13:DNA binding, 15 min, higher = more signal, called active from +8 up or from −8 down
[14] = blockers of DNA damage checkpoint Chk1 activation – imaging, HeLa, hydroxyurea, phospho-Chk1 antibody, percent positive cells, primary screen (AID 1186); details: hydroxyurea-induced phospho-Chk1 immunofluorescence imaging, higher = more signal
[15] = blockers of DNA damage checkpoint Chk1 activation – imaging, HeLa, hydroxyurea, phospho-Chk1 nuclear intensity, primary screen (AID 1187); details: hydroxyurea-induced phospho-Chk1 immunofluorescence imaging, higher = more signal

Sequence of E3 ubiquitin-protein ligase XIAP (Homo sapiens) (P98170 whole entry, looked up, the tested form may be a part): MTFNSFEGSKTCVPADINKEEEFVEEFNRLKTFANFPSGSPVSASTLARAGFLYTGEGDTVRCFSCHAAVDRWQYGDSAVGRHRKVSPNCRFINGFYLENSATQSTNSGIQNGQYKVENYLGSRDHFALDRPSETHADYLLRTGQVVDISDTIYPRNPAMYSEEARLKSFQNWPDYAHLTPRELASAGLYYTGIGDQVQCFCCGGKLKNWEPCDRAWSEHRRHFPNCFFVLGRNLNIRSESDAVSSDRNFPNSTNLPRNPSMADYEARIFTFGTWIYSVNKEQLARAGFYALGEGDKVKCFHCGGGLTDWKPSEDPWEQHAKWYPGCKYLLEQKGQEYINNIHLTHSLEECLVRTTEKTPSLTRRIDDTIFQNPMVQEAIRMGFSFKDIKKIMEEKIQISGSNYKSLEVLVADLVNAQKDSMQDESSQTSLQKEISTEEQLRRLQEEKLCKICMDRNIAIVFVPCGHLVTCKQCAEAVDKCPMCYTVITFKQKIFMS
Sequence of Homeobox protein Hox-A13 (Mus musculus) (Q62424 whole entry, looked up): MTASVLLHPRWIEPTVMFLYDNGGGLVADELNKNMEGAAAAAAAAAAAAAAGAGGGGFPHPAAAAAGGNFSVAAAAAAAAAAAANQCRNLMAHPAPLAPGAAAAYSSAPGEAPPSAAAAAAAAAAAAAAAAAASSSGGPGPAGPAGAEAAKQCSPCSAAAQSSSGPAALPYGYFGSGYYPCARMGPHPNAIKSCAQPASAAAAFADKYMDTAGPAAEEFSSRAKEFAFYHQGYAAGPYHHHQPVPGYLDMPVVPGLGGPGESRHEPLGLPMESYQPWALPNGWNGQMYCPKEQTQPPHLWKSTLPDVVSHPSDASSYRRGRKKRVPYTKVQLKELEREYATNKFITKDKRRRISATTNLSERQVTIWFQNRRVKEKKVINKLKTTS
Sequence of Dihydroorotate dehydrogenase (quinone), mitochondrial (Plasmodium falciparum (isolate 3D7)) (Q08210 whole entry, looked up): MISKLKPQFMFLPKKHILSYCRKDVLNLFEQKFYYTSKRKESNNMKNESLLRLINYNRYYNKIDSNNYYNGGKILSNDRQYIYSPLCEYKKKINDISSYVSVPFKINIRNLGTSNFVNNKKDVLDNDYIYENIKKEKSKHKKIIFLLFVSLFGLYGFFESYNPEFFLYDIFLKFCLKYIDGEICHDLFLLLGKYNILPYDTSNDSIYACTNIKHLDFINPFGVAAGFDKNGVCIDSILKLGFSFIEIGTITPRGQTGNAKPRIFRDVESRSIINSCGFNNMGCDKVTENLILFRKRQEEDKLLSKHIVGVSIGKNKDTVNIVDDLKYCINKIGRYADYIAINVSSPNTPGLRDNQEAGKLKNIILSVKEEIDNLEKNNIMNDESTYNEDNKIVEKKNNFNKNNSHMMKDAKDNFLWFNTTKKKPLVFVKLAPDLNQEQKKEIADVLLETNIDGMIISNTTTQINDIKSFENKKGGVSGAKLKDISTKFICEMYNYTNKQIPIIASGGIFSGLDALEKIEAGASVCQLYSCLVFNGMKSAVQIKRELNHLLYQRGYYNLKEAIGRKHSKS

Row | Structure (SMILES) | z-score [1] | z-score [2] | z-score [3] | composite z-score [4] | z-score [5] | z-score [6] | z-score [7] | z-score [8] | z-score [9] | composite z-score [10] | composite z-score [11] | composite z-score (XIP peptide (Xip251-270)) | z-score [12] | z-score [13] | z-score [14] | z-score [15]
1 | CCOC(=O)C1=CC[C@@H](c2ccccc2)N(S(=O)(=O)c2ccc(C)cc2)[C@H]1c1ccc(CC)cc1 | 0.963 | 1.82 (inactive) | -0.342 (inactive) | 0.207 (inactive) | 0.806 (inactive) | 1.25 (inactive) | -0.692 (inactive) | 0.629 (inactive) | -0.224 | -0.11 | -0.223 (inactive) | 0.487 | -1.89 | 0.868 (inactive) | -0.0619 (inactive) | -0.606 (inactive)
2 | NC(=O)[C@@H]1[C@H]2C(=O)O[C@H](c3ccccc3)[C@H](c3ccccc3)N2[C@H](c2ccc(OCCO)cc2)[C@@]12C(=O)Nc1ccc(C#CC3=CCCCC3)cc12 | -1.67 | 0.193 (inactive) | -7.44 (inactive) | 0.207 (inactive) | 1.82 (inactive) | 0.657 (inactive) | -0.0159 (inactive) | -0.668 (inactive) | -6.82 | 0.543 | 0.124 (inactive) | 0.581 | -0.962 | 1.05 (inactive) | -0.0315 (inactive) | 0.0692 (inactive)
3 | O=C1C2C=CC(C(O)C=Cc3ccc([N+](=O)[O-])cc3)N(n3cnnc3)C2C(=O)N1Cc1ccccc1 (stereo not drawn) | 0.178 | -0.586 (inactive) | -0.519 (inactive) | 0.607 (inactive) | 0.601 (inactive) | -0.155 (inactive) | -0.866 (inactive) | -0.721 (inactive) | -0.647 | -0.236 | 1.01 (inactive) | 0.856 | -0.0257 | -3.97 (inactive) | -0.253 (inactive) | -0.32 (inactive)
4 | COCCOC(=O)N1C(=O)[C@@]2(c3cc(C#Cc4ccc(OC)cc4)ccc31)[C@H](c1ccc(O)cc1)N1[C@H](c3ccccc3)[C@H](c3ccccc3)OC(=O)[C@H]1[C@@H]2C(=O)Nc1nc2ccccc2s1 | -0.719 | -0.442 (inactive) | -0.72 (inactive) | -0.455 (inactive) | 0.819 (inactive) | 0.363 (inactive) | -0.184 (inactive) | -0.0404 (inactive) | -0.61 | 0.0345 | 0.691 (inactive) | 0.641 | -0.0098 | -0.183 (inactive) | -0.233 (inactive) | -0.215 (inactive)
5 | [N-]=[N+]=Nc1ccccc1[C@H]1OC(c2ccc(OCCCO)cc2)=N[C@@]1(Cc1ccccc1)C(=O)N1CCOCC1 | -1.28 | -1.33 (inactive) | -2.81 (inactive) | 0.396 (inactive) | 0.948 (inactive) | 0.711 (inactive) | 0.226 (inactive) | -0.927 (inactive) | -4.56 | -0.0917 | 2.73 (inactive) | 0.816 | -2.19 | -3.84 (inactive) | -0.0747 (inactive) | 0.0969 (inactive)
6 | [N-]=[N+]=Nc1ccccc1C[C@]1(C(=O)NCc2ccccc2)N=C(c2ccc(OCCCO)cc2)O[C@H]1c1ccccc1N=[N+]=[N-] | -1.17 | 0.371 (inactive) | -3.49 (inactive) | 0.535 (inactive) | 1.13 (inactive) | 0.879 (inactive) | -0.377 (inactive) | -0.0802 (inactive) | -2.83 | 0.0097 | -0.12 (inactive) | 0.681 | -2.32 | 0.69 (inactive) | -0.231 (inactive) | -0.741 (inactive)
7 | COc1ccc(C(=O)Nc2cccc(CN3C(=O)[C@]4(O[C@H](CCn5cc(CCO)nn5)[C@@H]([Si](C)(C)c5ccc(OC)cc5)[C@@H]4C)c4ccccc43)c2)cc1 | -6.31 | -7.34 (inactive) | -9.11 (active) | 2.2 (inactive) | 1.12 (inactive) | 4 (inactive) | 0.216 (inactive) | -0.883 (inactive) | -6.19 | -0.173 | -0.16 (inactive) | 0.249 | -2.72 | -4.83 (inactive) | -0.745 (inactive) | -2.04 (inactive)
8 | CCOC(=O)C[C@H]1[C@H](OC(=O)c2ccc(-c3ccccc3)cc2)[C@@H](NC(=O)c2ccccc2)c2cc(OCCCO)ccc2N1C(=O)Cc1ccc(OC)cc1 | -0.161 | 0.742 (inactive) | 0.393 (inactive) | 0.593 (inactive) | 0.845 (inactive) | 1.47 (inactive) | 0.835 (inactive) | 0.451 (inactive) | -0.041 | -0.0936 | -0.11 (inactive) | -0.664 | -1.09 | -1.36 (inactive) | -0.0036 (inactive) | 0.16 (inactive)
9 | COc1cc2c(cc1O)C(c1cccs1)N(Cc1ccc([N+](=O)[O-])o1)CC2 (stereo not drawn) | -0.302 | -2.05 (inactive) | 0.278 (inactive) | -4.93 (inactive) | 0.723 (inactive) | -1.14 (inactive) | -0.107 (inactive) | 1.19 (inactive) | -0.182 | -0.102 | 0.243 (inactive) | 0.947 | -0.316 | -6.24 (inactive) | -0.334 (inactive) | -0.445 (inactive)
10 | O=C1C2C=CC(C(O)c3c(F)cccc3Cl)N(Nc3ccccc3F)C2C(=O)N1c1ccccc1 (stereo not drawn) | -0.269 | -0.796 (inactive) | -0.819 (inactive) | -0.303 (inactive) | 0.447 (inactive) | 0.824 (inactive) | -0.0281 (inactive) | 0.729 (inactive) | -0.144 | -0.0749 | 0.433 (inactive) | 0.811 | 0.562 | -0.377 (inactive) | 0.486 (inactive) | 0.435 (inactive)
11 | COC(=O)[C@@]1(Cc2ccc(OC)cc2)[C@H]2c3cc(C(=O)N4CCCC4)n(CCCNc4ncc(C(F)(F)F)cc4Cl)c3C[C@H]2CN1C(=O)c1ccccc1 | 0.808 | 1.01 (inactive) | -1.12 (inactive) | -0.199 (inactive) | -0.0982 (inactive) | 0.398 (inactive) | -0.0379 (inactive) | -0.816 (inactive) | -2.67 | 0.0986 | -0.546 (inactive) | 0.736 | -1.41 | -4.1 (inactive) | 0.259 (inactive) | -0.101 (inactive)
12 | COC(=O)c1c2oc(c1C(=O)OC)C(=O)N[C@@H](C(C)C)Cn1cc(nn1)C1(CCCCC1)NC(=O)N[C@H](CO)CC2 | 1.61 | -1.04 (inactive) | 1.31 (inactive) | 0.0825 (inactive) | 0.985 (inactive) | -0.719 (inactive) | 0.925 (inactive) | 1.11 (inactive) | 1.07 | 0.098 | 0.0023 (inactive) | 0.0911 | 0.0538 | -0.587 (inactive) | 0.193 (inactive) | 0.284 (inactive)
13 | COC(=O)[C@@]1(Cc2ccc(F)cc2)[C@H]2c3cc(C(=O)N(C)C)n(Cc4ccc(C)o4)c3C[C@H]2CN1C(=O)c1ccccc1 | -0.0869 | 0.241 (inactive) | 0.003 (inactive) | -0.631 (inactive) | 0.467 (inactive) | -0.0282 (inactive) | -0.359 (inactive) | -0.192 (inactive) | -0.0803 | 1.87 | 1.66 (inactive) | 0.665 | -1.44 | -2.94 (inactive) | 0.262 (inactive) | -0.0286 (inactive)
14 | CN(C)C(=O)[C@]1(Cc2ccccc2)N=C(c2ccc(OCCCO)cc2)O[C@@H]1c1ccccc1N=[N+]=[N-] | -0.274 | -1.43 (inactive) | -2.64 (inactive) | 0.9 (inactive) | -0.0837 (inactive) | 1.29 (inactive) | 0.349 (inactive) | 0.908 (inactive) | -2.58 | 0.237 | 0.79 (inactive) | 0.708 | -2.31 | -5.85 (inactive) | -0.366 (inactive) | -0.903 (inactive)
15 | CN1C(=O)C2C=CC(C(O)c3ccc(F)cc3)N(N(c3ccccc3)c3ccccc3)C2C1=O (stereo not drawn) | -0.898 | 0.41 (inactive) | -0.957 (inactive) | -0.0882 (inactive) | 1.14 (inactive) | 0.242 (inactive) | -0.513 (inactive) | -0.26 (inactive) | -1.36 | 0.499 | -0.0116 (inactive) | -0.0807 | 0.988 | -3.45 (inactive) | 1.17 (inactive) | 0.568 (inactive)
16 | CO[C@H]1O[C@H](CO)[C@@H](OC(=O)Nc2cccc(F)c2)[C@H](OC(=O)Nc2ccccc2)[C@H]1OC(=O)Nc1ccccc1 | -2.71 | 0.311 (inactive) | -4.75 (inactive) | -0.599 (inactive) | -0.261 (inactive) | 1.77 (inactive) | 1.11 (inactive) | 0.194 (inactive) | -4.5 | 0.072 | 0.879 (inactive) | 0.882 | -2.38 | -5.97 (inactive) | -0.357 (inactive) | 0.161 (inactive)
17 | CC1CC/C=C\[C@H]2OC34C=CCN(Cc5ccccc5)C(=O)[C@H]3N(C(C)CO)C(=O)[C@@H]4C2C(=O)O1 (stereo partly drawn) | 0.36 | -1.39 (inactive) | 0.678 (inactive) | -0.166 (inactive) | -0.525 (inactive) | -0.0642 (inactive) | 0.492 (inactive) | 1 (inactive) | 0.233 | 0.0772 | -0.49 (inactive) | 0.0057 | -0.562 | -5.87 (inactive) | -0.682 (inactive) | -0.602 (inactive)
18 | O=C1C2C=CC(C(O)c3ccc(F)cc3)N(Nc3ccc([N+](=O)[O-])cc3)C2C(=O)N1c1ccccc1 (stereo not drawn) | 0.349 | 0.579 (inactive) | -0.115 (inactive) | -0.0421 (inactive) | 0.862 (inactive) | -0.228 (inactive) | -1.47 (inactive) | -0.639 (inactive) | -0.152 | 0.135 | 0.224 (inactive) | 0.942 | -0.255 | -4.16 (inactive) | 0.137 (inactive) | 0.653 (inactive)
